Shown are actives, neighbours in structure and some others; about 2.4% of the full set was active somewhere.
L3MBTL1 inh = blocks human L3MBTL1. Potency, µM (series often up to 57.1 µM), inactives show at the highest dose activity, negative = inhibition, actives largely listed as inhibitors. 230,000 compounds, 0.66% hits. Q9Y468. AID 485360. AlphaScreen L3MBTL1–H3K9me1 peptide binding; note: % is set by controls: 0 for no effect and ±100 for the full control effect; nearly all actives have a fitted effect of over 60% in size
Target sequence (Q9Y468 whole entry, looked up): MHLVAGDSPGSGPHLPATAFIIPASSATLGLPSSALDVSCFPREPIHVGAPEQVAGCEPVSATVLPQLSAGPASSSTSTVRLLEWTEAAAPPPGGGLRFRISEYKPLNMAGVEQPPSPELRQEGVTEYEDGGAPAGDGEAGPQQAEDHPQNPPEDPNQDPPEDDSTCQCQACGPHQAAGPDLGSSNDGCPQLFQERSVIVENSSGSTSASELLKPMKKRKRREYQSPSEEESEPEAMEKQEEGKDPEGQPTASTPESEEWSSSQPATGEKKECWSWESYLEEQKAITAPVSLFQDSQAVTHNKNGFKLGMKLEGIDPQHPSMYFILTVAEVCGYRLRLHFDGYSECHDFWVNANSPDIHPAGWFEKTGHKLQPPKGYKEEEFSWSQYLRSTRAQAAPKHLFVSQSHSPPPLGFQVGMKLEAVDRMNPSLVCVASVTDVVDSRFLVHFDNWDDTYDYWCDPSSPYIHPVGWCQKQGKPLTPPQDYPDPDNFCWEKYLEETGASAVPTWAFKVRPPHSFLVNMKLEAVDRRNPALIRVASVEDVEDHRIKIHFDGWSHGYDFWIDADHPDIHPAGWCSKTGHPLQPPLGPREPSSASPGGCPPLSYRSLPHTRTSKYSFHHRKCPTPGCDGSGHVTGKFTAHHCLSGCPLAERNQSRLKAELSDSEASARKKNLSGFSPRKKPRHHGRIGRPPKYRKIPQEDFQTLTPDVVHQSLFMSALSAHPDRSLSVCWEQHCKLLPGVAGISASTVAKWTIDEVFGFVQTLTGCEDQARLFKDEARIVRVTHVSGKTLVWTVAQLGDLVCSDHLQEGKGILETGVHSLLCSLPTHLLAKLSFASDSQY
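L3MBTL1 50 nM + b-AHA-H3(1-15)K9me1 75 nM, 30 min RT; compound added, 30 min RT; streptavidin donor/Ni-chelate acceptor beads 10 ug/mL each final, 30 min RT dark; AlphaScreen read.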
POLI inh = inhibitors of human DNA polymerase iota; Potency, µM (highest dose often 115 µM), for the others: top-dose activity, negative = inhibition, usual class: inhibitors; Q9UNA4; 390,000 compounds, 1% hits; Pol iota fluorescent replication assay, 10 min
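Pol iota at 10 nM preincubated 15 min with compounds at room temperature; reaction started with fluorescent substrate, 50 nM final. Fluorescence read kinetically at 0 and 10 min; buffer-only wells as negative control.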
Pol kappa inh = DNA polymerase kappa (human) inhibition; Q9UBT6; purified Pol kappa, fluorescent DNA synthesis assay, 10 min; Potency, µM (titrated, usually from 107 µM), for the others: at the highest dose activity, negative = inhibition, actives largely listed as inhibitors; 400,000 compounds, 0.53% hits; AID 588579; note: % is set by controls: 0 for no effect and ±100 for the full control effect
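Fluorescent qHTS in 1536-well format: enzyme (10 nM) and compound sat 15 min at room temperature before 50 nM substrate (final) was added. Signal taken at 0 and 10 min; no-enzyme buffer wells were negative controls.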
POLB inh = blocks human DNA polymerase beta activity | P06746 | Pol beta primer extension/strand displacement, fluorescence kinetic | Potency, µM (series often up to 114 µM), for the others: at the highest dose activity change, negative = inhibition, usual class: inhibitors | 340,000 compounds, 1.3% hits | AID 485314; note: % is set by controls: 0 for no effect and ±100 for the full control effect
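Enzyme-only controls used 10 nM Pol beta; buffer lacking enzyme served as negative control. Compound preincubated 15 min, then 50 nM substrate added; 0 and 10 min reads at room temperature.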
Pol eta inh = inhibitors of human DNA polymerase eta; 390,000 compounds, 1.2% hits; recombinant Pol eta, fluorescent DNA replication assay; Potency, µM (top dose mostly 114 µM), for the others: at the top dose activity change, negative = inhibition, usual class: inhibitors; AID 588591; note: % is set by controls: 0 for no effect and ±100 for the full control effect
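Fluorescent replication assay: 50 nM final substrate added after a 15 min room-temperature compound preincubation with 10 nM enzyme. Signal taken at 0 min and again at 10 min.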
TbPGK inh = validation of Trypanosoma brucei phosphoglycerate kinase inhibitors. shares compounds with Pol kappa inh. TbPGK coupled GAPDH assay, Kinase-Glo luminescence. Potency, µM (titrated, usually from 57.5 µM), for inactives: top-dose activity change, negative = inhibition, usual class: inhibitors. 500 compounds, 79% hits; note: % is set by controls: 0 for no effect and ±100 for the full control effect; nearly all actives have a fitted effect of over 65% in size
POLI cherry-pick = Human Pol iota inhibitor confirmatory assay. 1,500 compounds, 77% hits. Potency, µM, hits mostly inhibitors. shares compounds with Pol kappa inh. Pol iota primer extension, TAMRA/BHQ fluorescence
* = called active by the depositor; ? = inconclusive; · = no result given; [ ] = remark or other dose. Calls come from the whole dose curve; as a rule, active = well fitted curve in the direction sought with a large enough effect; inconclusive = small, poorly fitted or top-dose-only effect, or another doubt; inactive = no such curve, though single readings can be large; an effect the other way counts as inactive or inconclusive. Potency is the fitted concentration of half-maximal effect.

SMILES	L3MBTL1 inh	POLI inh	Pol kappa inh	POLB inh	Pol eta inh	TbPGK inh	others
COc1cc(Cl)c(S(=O)(=O)N2CCN(c3c(C)cccc3C)CC2)cc1Cl	·	4.5%	10.0%	17.7%	-7.6%	·
O=c1cc2oc3cc(O)c(O)cc3c(-c3ccccc3O)c-2cc1O	0.794µM*	-26.6%	4.47µM*	39.8µM*	?	1.16µM*
CCCC(=O)NC1=C(Cl)C(=O)c2ccccc2C1=O	·	6.31µM*	-5.8%	·	?	·	POLI cherry-pick=67*
COc1ccc(C(=O)N(Cc2ccco2)Cc2cccs2)c(OC)c1	·	13.1%	-20.8%	·	·	·
O=C(O)CC/C(=C\c1ccc(N2CCCC2)c([N+](=O)[O-])c1)c1nc2ccccc2s1	-25.7%	?	?	-8.0%	56.2µM*	·	POLI cherry-pick=75.2*
Cc1sc2ccccc2c1CNC[C@H]1O[C@@H](n2cnc(C(N)=O)n2)[C@H](O)[C@@H]1O	·	-1.4%	2.9%	·	-11.2%	·
CCn1c2ccccc2c2cc(CN3CCN(Cc4ccccc4Cl)CC3)ccc21	·	10.3%	3.9%	-4.5%	-11.0%	·
Cc1ccc(-c2nnn(CC(=O)NCC3CC3)n2)o1	-0.5%	5.0%	-10.1%	18.8%	-6.8%	·
COc1ccc(Cc2nc3ccccc3n2CC(=O)N/N=C/c2ccc(O)cc2)cc1OC	3.8%	-0.1%	-1.8%	3.1%[57.1 µM]	-11.1%	·
O=C(O)C1Nc2ccc(Br)cc2C2C=CCC12 (configuration not stated)	·	?	10µM*	1.58µM*	3.16µM*	18.3µM*
Cc1ccc(NC(=O)/C=C/c2ccc(Cl)cc2)c(Br)c1	·	-20.6%	-10.6%[60.1 µM]	34.9%	-1.1%	·
CCC[C@@H]1NC(=O)[C@@H](NC(C)=O)CSSC[C@@H](C(N)=O)NC(=O)CNC(=O)[C@H](Cc2c[nH]c3ccccc23)NC(=O)[C@H](CCCN=C(N)N)NC(=O)[C@H](Cc2ccc3ccccc3c2)NC(=O)[C@H](Cc2cnc[nH]2)NC(=O)[C@H](CCCN=C(N)N)NC1=O	·	·	1.4%[60.1 µM]	·	·	·
O=C1C2CC=CCC2C(=O)N1c1ncn[nH]1 (configuration not stated)	·	6.2%[58.9 µM]	-0.3%	0.8%	-5.6%	·
COc1ccc(C(=O)O/N=C(\N)c2ccccn2)cc1	·	23.1%	9.6%	-0.4%	-17.0%	5.17µM*
COCCn1c(C)cc(C2=NNC(=NC3CC3)SC2)c1C	·	206.1%	-2.2%	5.7%	-18.3%	16.3µM*
COc1ccc(-c2cc(-c3ccccc3)c(C#N)c(SCC(O)CS(=O)(=O)Cc3ccccc3)n2)cc1 (configuration not stated)	·	8.9%	5.3%	-21.7%	-11.9%	·
N/C(=N\OC(=O)c1ccc(Cl)cc1)c1ccccn1	10.2%	-3.0%[58.9 µM]	-6.5%	31.0%	-7.8%	14.6µM*
Cn1c2ccccc2c(=O)c2ccc(C#Cc3ccccn3)cc21	8.7%	31.6µM*	-19.5%	25.1µM*	28.2µM*	·	POLI cherry-pick=?
CCn1cc(C(=O)O)c(=O)c2cc(F)c(N3CCN(S(=O)(=O)c4ccc5c(c4)OCCO5)CC3)cc21	3.3%	2.1%	10.1%	0.8%	34.1%	·
COc1ccc(-c2ccc3oc(-c4ccc(OC)cc4)c(C#CCCO)c3c2)cc1	·	35.5µM*	7.6%	·	44.7µM*	·	POLI cherry-pick=37.7*
COc1ccc(C(=O)COC(=O)c2ccc(Cl)nc2)cc1OC	3.8%	15.3%	-15.9%	·	-3.6%	·
COc1c(O)c(=O)n2c3ccccc3c3ccnc1c32	-4.8%	?	-14.3%	·	-26.4%	·	POLI cherry-pick=4.74*
CCCS(=O)(=O)c1cnc(C2COc3ccccc3O2)nc1N (configuration not stated)	·	-9.0%	-16.6%	1.1%	-7.1%	18.3µM*
CCCCCCOc1ccc(CC(=O)O)cc1	·	31.4%	1.9%	·	·	·
COc1ccc(C(=O)NNC(=O)c2ccccn2)cc1	-4.9%	22.0%	13.0%	-2.1%	-6.5%	5.17µM*
SMILES	L3MBTL1 inh	POLI inh	Pol kappa inh	POLB inh	Pol eta inh	TbPGK inh	others
O=C(Oc1cc(=O)oc2c1c(=O)n1c3c(cccc23)CC1)c1ccc(F)cc1	-10.2%	?	0.8%	?	-15.1%	·	POLI cherry-pick=10.6*
O=C(CCN1C(=O)/C(=C/c2ccc3c(c2)OCO3)SC1=S)Nc1ccc(C(=O)O)cc1	·	?	-23.2%	?	?	·	POLI cherry-pick=75.2*
N/C(=N\OC(=O)c1ccccc1Cl)c1ccccn1	1.5%	23.9%	-0.5%	92.2%	0.6%	16.3µM*
O=C(OCCC12CC3CC(CC(C3)C1)C2)c1ccc(NCc2cc(O)ccc2O)cc1	·	79.4µM*	79.4µM*	·	?	16.3µM*
CN1CCC(=O)N(C(CSc2ccc(Br)cc2)c2ccccc2)CC1 (configuration not stated)	·	-15.4%	1.8%	·	·	·
Cc1ccc(NC(=O)Cn2c(=O)n(Cc3ccccc3)c(=O)c3sc4ccccc4c32)cc1	·	-1.8%	-17.2%	-1.3%	-15.3%	·
COC(=O)c1nn(-c2ccc3c(c2)CCN3C(C)=O)cc1O	8.9%	44.3%	-3.8%	-11.9%	-9.0%	20.6µM*
Cc1cccc(-n2ncc3c(N4CCN(CCO)CC4)ncnc32)c1	·	7.1%	-7.5%[60.1 µM]	7.6%	0.5%	·
COc1cccc(CNc2nc3ccccc3c3nc(-c4cccc(C)c4)nn23)c1	·	11.3%	-1.5%	27.0%	-10.0%	·
COc1ccc(OC)c(-c2c3cc(O)c(=O)cc-3oc3cc(O)c(O)cc23)c1	0.794µM*	?	?	44.7µM*	·	0.366µM*
O=C(O)C1Nc2c(O)cccc2C2C=CCC12 (configuration not stated)	1µM*	?	10µM*	1.58µM*	1.26µM*	3.26µM*
O=C(CCO)c1ccc(O)cc1	3.55µM*	5.01µM*	8.91µM*	?	3.55µM*	1.63µM*
Cc1ccc2oc(-c3ccc(C)c(NC(=O)COc4ccc(Cl)cc4C)c3)nc2c1	·	?	-0.9%	·	·	·
CC(=O)NC1C(c2nc3ccccc3s2)=C(c2ccccc2)C(=O)N1c1ccc(C)cc1 (configuration not stated)	·	0.1%	-11.6%	-11.4%	1.4%	·
CSc1ccc(/C=C/c2nc3ccccc3n2S(=O)(=O)c2ccc(F)c(C)c2)cc1	·	2.3%	-6.7%[60.1 µM]	13.5%	-20.4%	10.3µM*
CCOc1ccc(/C=C2\SC(=S)N(CCC(=O)Nc3cccc(C(=O)O)c3)C2=O)cc1	·	?	-13.3%	-2.8%	44.7µM*	·	POLI cherry-pick=75.2*
CCC(C(=O)Nc1nnc2n1CCS2)c1ccccc1 (configuration not stated)	·	-3.9%	-6.2%[60.1 µM]	4.7%	2.7%	·
O=C(Nc1ccc2nc(-c3ccccc3)[nH]c2c1)c1ccco1	?	?	-33.1%	?	?	·
Cc1ccc(S(=O)(=O)N2CCN(c3nc(Nc4ccccc4O)nc4ccccc34)CC2)cc1	·	15.3%	14.4%	·	·	·
Cc1ccc(C(=O)O/N=C(\N)c2ccccn2)c(C)c1	·	119.5%	-13.8%	-1.8%	0.4%	7.3µM*
CCOC(=O)C(=O)Cc1cccnn1	·	?	?	·	2.82µM*	13µM*
Cc1cc(O)c2c(c1)OC1(C)CCC3C(C)(C)CCCC34COC2C14 (configuration not stated)	·	·	-0.8%[19.4 µM]	·	·	·
O=C(CCS(=O)(=O)c1ccc(Br)cc1)NCc1ccco1	·	25.9%	-2.0%	?	?	16.3µM*
Cc1ccccc1/C=C\c1nc2ccccc2c(=O)[nH]1	-0.8%	?	-3.8%	25.1µM*	?	·	POLI cherry-pick=?

From PubChem BioAssay
